# Measured values from the supplement of paper PMC6555819.
# Test system: VDR:RXRa (NR concentration 270 nM, RXRa partner concentration 90 nM)
# Assay: PBM binding z-score (relative to random genomic background probes); higher = stronger binding; sequences stand for … in GC…GCGATTGACAGCGTAGAATGAAGG
# Method: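 Protein-binding microarray (Agilent 4x180K custom design, double-stranded 60-nt probes: 5' GC cap, 34-nt variable region, 24-nt constant primer region; full probe sequence given). Purified or IVT nuclear receptor:RXRα heterodimers (3:1 NR:RXRα, mostly 270:90 nM) or homodimers were incubated for 1 h in PBS with 2% milk and no ligand, then detected with Alexa488 antibodies. Fluorescence from o1-orientation probes (~5 replicates averaged) was converted to z-scores against 500 random hg19 background probes. Variable regions are seed direct-repeat (DR0–DR5) sites, all their single-nucleotide variants and half-site ablations.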
row,Sequence,PBM binding z-score
1,CCTAGTAGGTCAGGAGGTCACACACCGGATATGA,4.92
2,CCTACTTGGTCAGGAGGTCACACACCGGATATGA,3.89
3,CCGGGTAGGTTATGGGGCATTCAGGCAACGGTGA,0.056
4,TCATATGGGTAATACAGGTGAAAGTCGGCATCTA,0.677
5,CTCCAAAGGTCGTGCTCAGGTGAGTATACCAAAC,3.59
6,GCTCGGAGGACAAAGTCAGAGCTTTGTCCGTAGA,-0.556
7,GATACTGGGTCAGCTAGAGGCCAGAGTATGGAAA,0.938
8,TGGCCTAGGTCATTGGGCCAGTATAGTACGCATC,1.87
9,CGTCCAAGGTCAAAGGTCGGTGAAGAGATGACGG,5.32
10,AGAACGAGGGCAGGCTGAGTTGATAGCAGAGTAG,0.431
11,CCAGCCAGGTGAAAGGTAACTCAGTCTGGTACGC,0.288
12,CCGACTGGGGCAGGGTTACCATAACGCACAGCCA,0.216
13,TCATATAGGGAATACAGGTGAAAGTCGGCATCTA,1.11
14,GCTATTAGTTGACAGGGCAACCGAATGATTCTCG,-0.414
15,CCTAGTTGGTCAGGAGGTCACACGCCGGATATGA,3.93
16,AGAACGAGGGCACGCTGAGCTGATAGCAGAGTAG,0.52
17,TGTCAAAATTCAAAGGTAACGTAAGTATCCACAC,0.436
18,TCTCGGAGGACACGATGGTCAGAGCTTTCCAGAG,-0.133
19,GGAACGAGGGCAAGTTGATAGCAGAGTTTGATGG,0.688
20,GCTGCTGGGTCAGGTTGGTCAGCTAACGGGTACG,0.554

row,Sequence,PBM binding z-score
1,CAAACTAAGTCACGAAAGGTCAAAGTCGAATGAC,5.34
2,ATTTACGGGTCAACGAGGTTATAGCACGCGTATA,8.05
3,CCTACTGGGCCAAAGGTCATTTATTCCAATGCTC,4.34
4,GATACAGGGTCAGCTAGAGGCCAGAGTGTGGAAA,3.39
5,CCTTACGGGTCACTCCAGGTTGTAGCATCGGAGT,3.62
6,ACAGACAGGTTAGTGAAGGTAACTCAGCTGGACG,-0.0325
7,GCGACTGGGGCAAAGCAGGTTACCACAAGGTTGG,0.0392
8,GATACAGGGTCAAGGCCAGACTACGCGTATTGAT,4.28
9,TTACCAAGGTGAGCTCAGGTCGTTGATCCAACTC,1.81
10,CCTAGTTGGTCAGGAGGTTACACACCGGATATGA,0.869
11,TCTTGTAGATCAATAGAGGTTGAGAAAGTGCGCT,0.789
12,ATCGAAAGGTGGAAGGTGAGTATACCCACCCGAA,0.0525
13,ATATGTAGGTTACATCCGGGTCATTCGGGCTATG,3.9
14,GCACCAAGGTGAATAGGTCGTTGATGAGTAGGCG,0.503
15,GATACAGGGTCAAGGCCAGCGTACGCGTATTGAT,3.89
16,ATCTCTAGGTAAAGATAGTTCACTGAATGCAAAT,1.37
17,GGAACCAGGGCAAGTTGATAGCAGAGTTTGATGG,0.319
18,GCTTGTAGATCATGGTTAAGAAAGACTAAGCTAA,-0.404
19,TCTGCTAGGTCAACGATGATCAGCTAATCTGCTA,1.17
20,ATCGAAAGGTAGAGGTGAGTATAGAGAAAGGGAA,0.0851
